# Rpn11 inh = Rpn11 (human) deubiquitinase inhibition; O00487; inhibition, % at 20 µM; human 26S proteasome, Ub4-pepOG fluorescence polarization; 20S core pre-blocked with epoxomicin; 360,000 tested, 0.59% active;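 active = inhibition at 20 µM, scaled to each plate's controls, above about 33%, limit read from the data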
# IDE act = activators of human insulin-degrading enzyme in cells | AID 493087 | HEK cells, FAbeta-B cleavage, fluorescence polarization; 0% vehicle, 100% cell-free pure enzyme wells | 340,000 tested, 0.073% active | activation, % at 5.96 µM | P14735;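 active = activation above the mean of all tested compounds plus 3 SD, set per screening campaign, cut at about 17% in these data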
# TPT1 inh = C. albicans TPT1 enzyme inhibition | recombinant caTPT1, FP RNA substrate dephosphorylation | inhibition, % at 5 µM | 300,000 tested, 0.81% active | AID 1962;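 active = inhibition above the mean of all tested compounds plus 3 SD, set per screening campaign, cut at about 24% in these data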
# Rin1 Abl inh = inhibitors of human Rin1-Abl protein interaction; inhibition, % at 7.35 µM; TR-FRET Rin1/Abl binding, biochemical; P00519+Q13671; 360,000 tested, 0.4% active; in the data active = inhibition above about 5%, passing the limit was not always enough
# Calb FLC = C. albicans growth modulation with fluconazole; C. albicans CaCi-2 (fluconazole-resistant clinical isolate) + fluconazole, Alamar Blue growth, 48 h; growth inhibition, % (concentration not given with the values); 300,000 tested, 0.57% active; AID 1979;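 active = growth inhibition above about 58% in most replicates, limit read from the data, passing the limit was not always enough; inconclusive = exactly half the replicates above a set limit; inactive = most replicates below a set limit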;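 also: all wells also contain fluconazole at 8 µg/ml as a sub-toxic cotreatment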
# IDE cell inh = inhibits human insulin-degrading enzyme in HEK cells. FAbetaB cleavage, fluorescence polarization. inhibition, % at 5.59 µM. 320,000 tested, 0.41% active. P14735;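 active = percent inhibition above the average of all tested compounds plus 3 SD, set per screening campaign, cut at about 16% in these data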;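 also: IDE supplied by intact live HEK cells; FP after avidin binding of uncleaved biotin substrate so inhibition keeps polarization high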
# Rpn11 inh conf = Rpn11 inhibition confirmation, single concentration; shares compounds with Rpn11 inh; purified human 26S proteasome, Ub4-pepOG fluorescence polarization; proteasome pretreated with epoxomicin; inhibition, % at 20 µM; 1,900 tested, 29% active; AID 602318
# MMP-2 inh = counter-screen for RPN11 inhibitors: inhibition of human MMP-2. AID 602330. shares compounds with Rpn11 inh. inhibition, % at 20 µM. 1,900 tested, 4% active. recombinant MMP-2, FRET peptide cleavage fluorescence;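 also: human MMP-2 activated beforehand with APMA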
# Target sequence (P08253 whole entry, looked up): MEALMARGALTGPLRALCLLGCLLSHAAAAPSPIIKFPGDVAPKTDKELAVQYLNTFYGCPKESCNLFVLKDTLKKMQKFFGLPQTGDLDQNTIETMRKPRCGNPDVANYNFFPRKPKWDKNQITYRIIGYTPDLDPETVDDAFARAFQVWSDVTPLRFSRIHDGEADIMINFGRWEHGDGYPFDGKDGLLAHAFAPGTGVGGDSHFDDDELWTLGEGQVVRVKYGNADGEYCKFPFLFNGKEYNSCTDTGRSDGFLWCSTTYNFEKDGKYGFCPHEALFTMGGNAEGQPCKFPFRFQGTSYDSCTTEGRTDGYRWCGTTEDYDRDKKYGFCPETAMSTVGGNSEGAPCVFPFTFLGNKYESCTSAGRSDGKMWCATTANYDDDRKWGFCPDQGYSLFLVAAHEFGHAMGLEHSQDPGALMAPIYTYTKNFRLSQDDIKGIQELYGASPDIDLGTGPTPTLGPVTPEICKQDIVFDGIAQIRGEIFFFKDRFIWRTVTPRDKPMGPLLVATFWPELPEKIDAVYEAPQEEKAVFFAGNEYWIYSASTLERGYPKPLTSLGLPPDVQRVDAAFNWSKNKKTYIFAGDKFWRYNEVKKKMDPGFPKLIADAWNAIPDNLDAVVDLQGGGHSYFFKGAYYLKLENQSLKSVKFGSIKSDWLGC
# Thrombin inh = blocks bovine thrombin, flagging nonselective RPN11 hits; AID 602333; inhibition, % at 20 µM; 1,900 tested, 13% active; bovine thrombin cleavage of Ub4-pepOG, fluorescence polarization; shares compounds with Rpn11 inh;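 active = mean inhibition at least 40% at 20 µM, or signal 3 deviations below plate average, so some actives read negative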
# Numbers stand for hits; . = inactive; ? = inconclusive; / = not tested or not shown; + = active, no number. A selection: hits, their analogues and other compounds. The true share with any hit is near 2.3%. Rule as the data show it, unless noted: active = inhibition above about 40%; inactive = the rest.
SMILES,Rpn11 inh,IDE act,TPT1 inh,Rin1 Abl inh,Calb FLC,IDE cell inh,Rpn11 inh conf,MMP-2 inh,Thrombin inh
CC(=O)Nc1ccc(N2C(=O)CC(Sc3nc(C)cc(C)n3)C2=O)cc1 (stereo not drawn),.,.,.,.,.,.,/,/,/
COc1ccc(-n2nc(C(=O)NCC(=O)Nc3ccccn3)c3ccccc3c2=O)cc1Cl,102.0,.,/,.,.,/,.,.,.
O=C(CC[C@H]1O[C@@H](n2cnc3c(NC(=O)c4ccccc4)ncnc32)[C@H](O)[C@@H]1O)NCc1nc2ccccc2[nH]1,.,/,/,.,/,/,/,/,/
Cc1ccc(-c2c(C)c(-c3ccc(F)cc3)nc(N)c2C#N)o1,42,.,.,.,.,.,.,.,.
O=C(c1cccs1)N1CCN(C23CC4CC(CC(C4)C2)C3)CC1,.,.,.,.,.,.,/,/,/
Cn1c(=O)c2c(nc(Oc3ccc4c(c3)OCO4)n2Cc2ccc(F)cc2)n(C)c1=O,+,.,.,.,.,.,.,.,.
CCn1c(C)nc2cc(C(=O)N/N=C(\C)c3ccc(OC)cc3O)ccc21,.,.,/,.,.,/,/,/,/
O=C1c2cccc3cccc(c23)C(=O)N1c1ccc(O)cc1,.,.,.,.,.,.,/,/,/
COc1ccc(N2CCN(Cc3oc(CO)cc(=O)c3O)CC2)cc1,.,.,.,.,.,.,/,/,/
Cc1cccc(OCC(=O)N2CCc3ccccc3C2)c1,.,.,.,.,.,.,/,/,/
Cc1c2cnn(CC(=O)Nc3c(F)c(F)cc(F)c3F)c(=O)c2c(C)n1Cc1ccccc1F,86,.,.,.,.,.,134,.,.
FC(F)(F)c1ccc2c(c1)n(Cc1ccccc1)c1[n+]2CCCCC1,54,.,.,.,.,.,.,.,.
CCS(=O)(=O)N1N=C(c2ccc(NS(C)(=O)=O)cc2)CC1c1ccccc1 (stereo not drawn),82,.,.,.,.,.,153,.,139
N#C/C(=C\C1=C(N2CCOCC2)C(=C\c2ccc(Cl)cc2)/CC1)C(=O)Nc1ccccc1F,57.7,.,.,.,.,.,56.4,.,.
COC(=O)c1ccccc1NC(=O)CCS(=O)(=O)c1ccc(Br)cc1,43,.,/,.,.,/,114,.,.
COc1cccc(/C=N/NC(=O)c2c(C)nc3ccc(Cl)cn23)c1O,52,.,.,.,104,.,.,.,.
CCOC(=O)c1sc(N/N=C/c2ccc(N(C)C)cc2)nc1C,.,.,.,.,.,.,/,/,/
COc1ccc(CNC(=O)C(C)OC(=O)c2cccn2C)cc1 (stereo not drawn),+,.,.,.,.,.,.,.,.
Cc1ccc2c(c1)C(=O)CC(c1ccccc1)S2 (stereo not drawn),.,.,/,.,/,/,/,/,/
CCOc1ccc(-n2c(-c3ccccc3)c[n+]3c2CCC3)cc1,.,.,.,.,.,.,/,/,/
COc1ccc(S(=O)(=O)N2CCCC(C(=O)NCc3ccc(F)cc3)C2)cc1 (stereo not drawn),.,.,.,.,.,.,/,/,/
CC(=O)Nc1ccc(S(=O)(=O)N2CCN(c3cc(C)nc4ccccc34)CC2)cc1,.,.,.,.,.,.,/,/,/
CC(C)NC(=O)c1ccc(S(=O)(=O)N(C)C)cc1,39,.,.,.,.,.,.,.,.
Cc1cc(N2CCCC2)c(F)cc1/C=C\[N+](=O)[O-],64,.,/,.,.,/,60,.,.
Cc1cc(Br)ccc1OCC(=O)NNC(=O)Cc1ccccc1,.,.,.,.,.,.,/,/,/
SMILES,Rpn11 inh,IDE act,TPT1 inh,Rin1 Abl inh,Calb FLC,IDE cell inh,Rpn11 inh conf,MMP-2 inh,Thrombin inh
Cc1c(Cl)cccc1NC(=O)COC(=O)c1c2c(nc3ccccc13)CCN(Cc1ccccc1)C2,61,.,.,.,.,.,.,.,.
COc1ccc(OC)c(/C=C2\NC(=O)NC2=O)c1,.,.,.,.,.,.,/,/,/
Cc1ccc(Cn2c(C(C)Nc3nc(-c4ccc(C)cc4)cs3)nc3cc(Cl)c(Cl)cc32)cc1 (stereo not drawn),71,.,.,.,.,.,65,51,.
COc1cc(/C=C2/S/C(=N/S(=O)(=O)c3ccccc3)NC2=O)c([N+](=O)[O-])cc1OC,.,.,.,.,.,.,/,/,/
CNC(=O)Cn1ncc2c(C)n(Cc3ccc(C)cc3)c(C)c2c1=O,.,.,.,.,.,.,/,/,/
CCCCCCSc1ccc(-c2nc3ccc(Cl)cn3c2NCCCC)cc1OC,36,.,/,.,/,.,.,.,.
CC1CCCN(S(=O)(=O)c2ccc(Br)s2)C1 (stereo not drawn),46,.,.,.,.,.,.,.,.
Cn1c(N)c(S(=O)(=O)N2CCN(C(=O)c3ccco3)CC2)c(=O)n(C)c1=O,.,.,.,.,.,.,/,/,/
NC(=O)CSc1nc2c(sc(=S)n2-c2ccccc2)c(=O)[nH]1,.,.,/,.,.,/,/,/,/
COc1ccc(/C=C/C(=O)c2c(C)cc(C)[nH]c2=O)c2ccccc12,44,.,.,.,.,.,.,.,.
COc1cc(/C=C2/SC(=S)N(Cc3ccccc3)C2=O)ccc1OCC(=O)O,.,.,.,.,.,.,/,/,/
CC(=O)NC(c1ccc(Cl)cc1)c1ccc2cccnc2c1O (stereo not drawn),.,.,/,.,/,/,/,/,/
CCOC1=C2CN(S(=O)(=O)c3ccc(C)cc3)[C@H](c3ccccc3)C[C@@H]2N(S(C)(=O)=O)[C@H](c2ccccc2)C1,48,/,/,.,/,/,.,.,.
CCS(=O)(=O)C1=NN2C(=N)/C(=C\c3ccc(OC(=O)c4ccco4)c(OC)c3)C(=O)N=C2S1,46,.,.,.,.,.,.,.,.
COc1cc(/C=C2/C(=N)N3C(SC)=NSC3=NC2=O)ccc1OC(=O)c1ccco1,.,.,.,.,.,.,/,/,/
CCCc1nc2c3ccccc3ccn2c1Cc1cccc(Cl)c1,.,/,/,.,/,/,/,/,/
COC(=O)c1cc(Br)c(=O)n(CCc2ccc(F)cc2)c1,93,.,.,.,.,.,.,.,.
N#CC1=C(N)Oc2cc(O)c(Cl)cc2C1c1cccnc1 (stereo not drawn),57,.,/,.,.,/,.,.,.
CC(=O)Nc1ccc(S(=O)(=O)N(Cc2ccccc2)c2ccccc2F)cc1,.,.,.,.,.,.,/,/,/

# Source: PubChem
